Potency, activity, negative = inhibition and activity change, negative = inhibition data for 60 compounds are collected here from PubChem BioAssay (Tox21).

The target in test [1] is Acetylcholinesterase (Homo sapiens) (UniProt P22303). The test is described as follows: Acetylcholinesterase (AChE) small molecule antagonists: colormetric cell-based qHTS assay (AID 1347395). Note: nearly all actives have a fitted effect of over 30% in size. Note: potency is the fitted concentration of half-maximal effect. Put shortly:
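After overnight attachment at 37 C, SH-SY5Y cells get 30 min compound exposure; detection cocktail (acetylthiocholine, DTNB) then incubates 90 min at 37 C, and absorbance reflects AChE-generated thiocholine.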
On the technique in general: qHTS replaces the single test concentration by a dilution series.

Test [2] has the same target. The experiment in a line: Acetylcholinesterase (AChE) small molecule antagonists: enzyme-based qHTS assay (AID 1347397). Note: nearly all actives have a fitted effect of over 55% in size. The settings on record: Potency: AChE enzyme activity inhibition; outcome: AChE enzyme activity inhibition. Put shortly: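 Colorimetric DTNB readout of acetylthiocholine hydrolysis, 10 min at room temperature, after 30 min room-temperature exposure of 50 mU/mL recombinant human enzyme to compound; DMSO vehicle control.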

Test [3] has the same target. The test is described as follows: Acetylcholinesterase (AChE) small molecule antagonists: fluorescence cell-based qHTS assay (AID 1347398). Note: nearly all actives have a fitted effect of over 50% in size. Note: potency is the fitted concentration of half-maximal effect. To be noted: Potency: AChE activity; outcome: AChE activity. Put shortly:
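Cellular AChE activity read as thiocholine from acetylthiocholine hydrolysis, detected by Thiolite Green fluorescence at 490/520 nm after 40 min at room temperature. Compounds were pre-incubated 30 min at 37 C on adherent SH-SY5Y cells.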

The target is the same in test [4]. The test is described as follows: Acetylcholinesterase (AChE) small molecule antagonists: enzyme-based qHTS assay with human liver microsomes (AID 1347399). Note: nearly all actives have a fitted effect of over 60% in size. The settings on record: Potency: qHTS inhibition; outcome: qHTS inhibition. Put shortly:
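Recombinant human AChE (50 mU/mL in the enzyme mix) and human liver microsomes (0.25 mg/mL final) were preincubated with compound and NADPH (0.25 mg/mL final) for 30 min at 37 C. Acetylthiocholine/DTNB was then added; thiocholine was read colorimetrically after 10 min at room temperature.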

Values without a mark were called inactive. Inconclusive results are not listed. Active and inactive are the calls of the source. Calls come from the whole dose curve.
% is set by controls: 0 for no effect and ±100 for the full control effect.

Chain of Acetylcholinesterase (Homo sapiens) (P22303 whole entry, looked up): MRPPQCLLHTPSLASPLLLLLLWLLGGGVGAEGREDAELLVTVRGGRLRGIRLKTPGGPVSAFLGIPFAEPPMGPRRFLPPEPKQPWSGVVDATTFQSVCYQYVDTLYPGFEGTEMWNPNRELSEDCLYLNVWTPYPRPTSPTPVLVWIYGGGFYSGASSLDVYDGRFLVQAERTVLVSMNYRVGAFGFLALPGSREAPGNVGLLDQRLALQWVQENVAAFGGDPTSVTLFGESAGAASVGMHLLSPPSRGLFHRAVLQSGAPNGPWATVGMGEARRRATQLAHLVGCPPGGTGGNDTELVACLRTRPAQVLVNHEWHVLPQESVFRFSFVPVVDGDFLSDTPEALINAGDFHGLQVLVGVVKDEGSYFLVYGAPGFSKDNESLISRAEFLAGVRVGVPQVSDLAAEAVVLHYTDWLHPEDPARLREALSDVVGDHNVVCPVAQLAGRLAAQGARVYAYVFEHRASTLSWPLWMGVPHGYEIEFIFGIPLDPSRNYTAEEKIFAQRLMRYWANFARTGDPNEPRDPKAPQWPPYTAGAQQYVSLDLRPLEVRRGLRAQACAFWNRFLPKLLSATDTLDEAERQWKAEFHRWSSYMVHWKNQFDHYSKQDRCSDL

Take `CCCCCCCC(=O)OC`: the Potency entry in test [1], in test [2], in test [3] and in test [4] was “inactive” each time.
On to `C=C(C)C(=O)OCCCCCCCCCC`, for which the Potency result in test [1], in test [2], in test [3] and in test [4] was “inactive” in each case.
Consider `CC(C)NCC(O)c1cc(O)cc(O)c1` (stereo not given), for which the Potency entry in test [1], in test [2], in test [3] and in test [4] was “inactive” each time.
Take `COCC(=O)Nc1c(I)c(C(=O)NCC(O)CO)c(I)c(C(=O)N(C)CC(O)CO)c1I` (stereo not given): the Potency entry in test [1], in test [2], in test [3] and in test [4] was “inactive” in each case.
As for `CC(C)(C#N)Nc1nc(Cl)nc(NC2CC2)n1`, the Potency entry in test [1], in test [2], in test [3] and in test [4] was “inactive” in each case.
As for `CC(C)OCCO`, the Potency result in test [1], in test [2], in test [3] and in test [4] was “inactive” each time.
In the case of `OCCCCCO`, the Potency result in test [1], in test [2], in test [3] and in test [4] was “inactive” throughout.
In the case of `CC(=O)OC/C=C/c1ccccc1`, the Potency entry in test [1], in test [2], in test [3] and in test [4] was “inactive” throughout.
Consider `NCC1CCC(C(=O)Oc2ccc(CCC(=O)O)cc2)CC1` (stereo not given), for which the Potency entry in test [1], in test [2], in test [3] and in test [4] was “inactive” each time.
Regarding `C1CSCCS1`, the Potency result in test [1], in test [2], in test [3] and in test [4] was “inactive” in each case.
As for `N[C@@H](Cc1c[nH]c2ccc(O)cc12)C(=O)O`, the Potency entry in test [1], in test [2], in test [3] and in test [4] was “inactive” throughout.
Take `COc1cc(Cl)ccc1Cl`: the Potency result in test [1], in test [2], in test [3] and in test [4] was “inactive” throughout.
For the compound `COCCOCCOCCOCCO`, the Potency result in test [1], in test [2], in test [3] and in test [4] was “inactive” in each case.
As for `CC1CCCC(=O)C1=O` (stereo not given), the Potency result in test [1], in test [2], in test [3] and in test [4] was “inactive” each time.
`Cc1ccc(C(C)C)cc2c(C)ccc1-2`: the Potency entry in test [1], in test [2], in test [3] and in test [4] was “inactive” in each case.
On to `Cc1ccc(N)c(S(=O)(=O)O)c1`, for which the Potency result in test [1], in test [2], in test [3] and in test [4] was “inactive” each time.
For `C1CCC(SSC2CCCCC2)CC1`, the Potency result in test [1], in test [2], in test [3] and in test [4] was “inactive” each time.
In the case of `OC(CCN1CCCCC1)(c1ccccc1)c1ccccc1`, the Potency entry in test [1], in test [2], in test [3] and in test [4] was “inactive” in each case.
`COC(=O)c1ccccc1OC`: the Potency entry in test [1], in test [2], in test [3] and in test [4] was “inactive” in each case.
Consider `O=C1c2ccccc2C(=O)c2cc(O)ccc21`, for which the Potency entry in test [1], in test [2], in test [3] and in test [4] was “inactive” throughout.
Consider `CC1=CC(O)CC(C)(C)C1` (stereo not given), for which the Potency result in test [1], in test [2], in test [3] and in test [4] was “inactive” in each case.
As for `COc1ccc([C@@H]2Sc3ccccc3N(CCN(C)C)C(=O)[C@@H]2OC(C)=O)cc1`, the Potency result in test [1], in test [2], in test [3] and in test [4] was “inactive” in each case.
For the compound `Nc1cc(Cl)cc(S(=O)(=O)O)c1O`, the Potency result in test [1], in test [2], in test [3] and in test [4] was “inactive” in each case.
For the compound `C=C(C)CC(C)(C)C`, the Potency entry in test [1], in test [2], in test [3] and in test [4] was “inactive” throughout.
With `C[N+]1(CC2COC(c3ccccc3)(c3ccccc3)O2)CCCCC1` (stereo not given), the activity, negative = inhibition in test [1] is -0.268% [at 23.6 µM]. In addition, the activity change, negative = inhibition in test [2] was 0.437% [at 23.6 µM]; in test [3], -6.49% [at 23.8 µM]; in test [4] it was 4.03% [at 23.6 µM].
With `Cc1ccc(N=Nc2c(O)ccc3ccccc23)c(C)c1`, the Potency entry in test [1], in test [2], in test [3] and in test [4] was “inactive” in each case.
Take `C[Si]1(C)O[Si](C)(C)O[Si](C)(C)O[Si](C)(C)O[Si](C)(C)O1`: the Potency entry in test [1], in test [2], in test [3] and in test [4] was “inactive” in each case.
In the case of `COc1ccc(O)cc1`, the Potency result in test [1], in test [2], in test [3] and in test [4] was “inactive” throughout.
On to `CCCCCCCCCCCCOCCO`, for which the Potency entry in test [1], in test [2], in test [3] and in test [4] was “inactive” throughout.
As for `CC(C)(CC(=O)O)C(=O)O`, the Potency result in test [1], in test [2], in test [3] and in test [4] was “inactive” throughout.
`NNC(=O)OCc1ccccc1`: the Potency result in test [1], in test [2], in test [3] and in test [4] was “inactive” each time.
`CN(C)c1ccc(O)c2c1C[C@H]1C[C@H]3[C@H](N(C)C)C(=O)C(C(N)=O)=C(O)[C@@]3(O)C(=O)C1=C2O`: the Potency result in test [1], in test [2], in test [3] and in test [4] was “inactive” each time.
On to `O=c1cc[nH]c(=O)[nH]1`, for which the Potency result in test [1], in test [2], in test [3] and in test [4] was “inactive” throughout.
As for `O=C(O)c1ccc(O)cc1O`, the Potency result in test [1], in test [2], in test [3] and in test [4] was “inactive” in each case.
As to `CCC(=O)OC(C)(C)C1CC=C(C)CC1` (stereo not given), the Potency result in test [1], in test [2], in test [3] and in test [4] was “inactive” throughout.
In the case of `C[C@H]1C[C@@H]2[C@H]([C@@H](O)C[C@@]3(C)[C@H]2CC[C@]3(O)C(=O)CO)[C@@]2(C)C=CC(=O)C=C12`, the Potency result in test [1], in test [2], in test [3] and in test [4] was “inactive” throughout.
As for `C=C(c1ccc(C(=O)O)cc1)c1cc2c(cc1C)C(C)(C)CCC2(C)C`, the Potency entry in test [1], in test [2], in test [3] and in test [4] was “inactive” in each case.
As to `Cc1ccc(S(N)(=O)=O)cc1`, the Potency entry in test [1], in test [2], in test [3] and in test [4] was “inactive” throughout.
Consider `COc1ccccc1N1CCN(CC(O)COc2cccc3ccccc23)CC1` (stereo not given), for which the Potency result in test [1], in test [2], in test [3] and in test [4] was “inactive” each time.
For `O=C(O)c1cccc(Cl)c1Cl`, the Potency result in test [1], in test [2], in test [3] and in test [4] was “inactive” throughout.
For `C/C(=C(\CCOP(=O)(O)O)SC(=O)c1ccccc1)N(C=O)Cc1cnc(C)nc1N`, in test [1], the activity, negative = inhibition is -0.469% [at 10.5 µM]. For the same compound, the activity change, negative = inhibition in test [2] is 0.584% [at 10.5 µM]; in test [3], 5.35% [at 10.5 µM]; in test [4] it was -1.26% [at 10.5 µM].
For the compound `C/C(=C(\CCO)SS/C(CCO)=C(\C)N(C=O)Cc1cnc(C)nc1N)N(C=O)Cc1cnc(C)nc1N`, the Potency entry in test [1], in test [2], in test [3] and in test [4] was “inactive” each time.
Consider `CC(C)[C@@H]1CC[C@@H](C)C[C@H]1O`, for which the Potency entry in test [1], in test [2], in test [3] and in test [4] was “inactive” each time.
Regarding `CCN(CC)c1ccc2c(C)cc(=O)oc2c1`, the Potency result in test [1], in test [2], in test [3] and in test [4] was “inactive” in each case.
For the compound `C=C[Si](OC)(OC)OC`, the Potency result in test [1], in test [2], in test [3] and in test [4] was “inactive” each time.
Consider `COc1cccc(O)c1`, for which the Potency result in test [1], in test [2], in test [3] and in test [4] was “inactive” each time.
Turning to `CN(C)C`, the Potency entry in test [1], in test [2], in test [3] and in test [4] was “inactive” throughout.
Take `CCCCCCCCCC`: the Potency result in test [1], in test [2], in test [3] and in test [4] was “inactive” in each case.
In the case of `CCOc1ccc(NC(N)=O)cc1`, the Potency result in test [1], in test [2], in test [3] and in test [4] was “inactive” in each case.
For the compound `CC(C)(Oc1ccc(C2CC2(Cl)Cl)cc1)C(=O)O` (stereo not given), the Potency result in test [1], in test [2], in test [3] and in test [4] was “inactive” each time.
As for `c1ccc2cc(Nc3ccc(Nc4ccc5ccccc5c4)cc3)ccc2c1`, the Potency entry in test [1], in test [2], in test [3] and in test [4] was “inactive” each time.
Consider `CC(=O)CC(=O)N(C)C`, for which the Potency result in test [1], in test [2], in test [3] and in test [4] was “inactive” throughout.
Turning to `CC(=O)/C=C/C1=C(C)CCCC1(C)C`, the Potency in test [1] was 35.6 µM (active); in test [3], 10.2 µM (active). Moreover, the Potency result in test [2] and in test [4] was “inactive” throughout.
As to `CC1=NC(C)OC1C` (stereo not given), the Potency result in test [1], in test [2], in test [3] and in test [4] was “inactive” each time.
With `COCCC(=O)OC`, the Potency entry in test [1], in test [2], in test [3] and in test [4] was “inactive” each time.
With `O=S(=O)(O)CCS`, the Potency entry in test [1], in test [2], in test [3] and in test [4] was “inactive” in each case.
Turning to `CC(C)CCOC(=O)/C=C/c1ccccc1`, the Potency result in test [1], in test [2], in test [3] and in test [4] was “inactive” throughout.
For `CCC1OCC(COc2ccc(Oc3ccccc3)cc2)O1` (stereo not given), the Potency entry in test [1], in test [2], in test [3] and in test [4] was “inactive” throughout.
As to `c1ccc2c(c1)Cc1ccccc1-2`, the Potency result in test [1], in test [2], in test [3] and in test [4] was “inactive” in each case.
Take `NS(=O)(=O)c1cc2c(cc1Cl)CN(C1CCCCC1)C2=O`: the Potency result in test [1], in test [2], in test [3] and in test [4] was “inactive” throughout.
